Sampled rows, rich in hits. Any-hit rate of the full collection: about 4.3%.
CHOP inhibitor: blocks CHOP induction under ER stress | CHO-K1 CHOP-promoter luciferase, tunicamycin-induced, 15-18 h | inhibition, % at 10 µM | 220,000 tested, 3.8% active | AID 2732;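 active means compounds that reduced the stress-induced luciferase reporter signal by more than about 70% of percent inhibition, limit read from the data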;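 further: 0% = tunicamycin plus vehicle and 100% = wells without tunicamycin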
Peg3 promoter: inhibitors of Peg3 promoter. HeLa PEG-Prom luciferase reporter, luminescence, overnight. inhibition, % at 20 µM. 360,000 tested, 1.7% active;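 active means inhibition of at least 50% at 20 µM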
CF NFkB block: cystic fibrosis NF-kB activation inhibition | KKLEB NF-kB-GFP reporter, PAF-induced, GFP fluorescence overnight | inhibition, % at 5 µM | 360,000 tested, 0.86% active;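 active means at least 50% inhibition at 5 µM, scaled per plate between neutral and stimulator controls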;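 further: PAF is a Pseudomonas aeruginosa culture filtrate used as stimulus; plate controls were PAF-stimulated DMSO wells for no effect and unstimulated DMSO wells for full effect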
KKLEB tox: reduces viability of KKLEB cystic fibrosis airway cells | KKLEB CF airway cells viability, ATPlite luminescence, overnight; stronger effect = lower value; cells stimulated with P. aeruginosa culture filtrate | activity change (cytotoxicity), % at 5 µM | 360,000 tested, 0.36% active;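 active means corrected activity change at or below -50% at 5 µM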
TRPM1 prom inh: MITF TRPM1 promoter inhibition in SK-MEL-5 cells. SK-MEL-5 TRPM1 promoter luciferase, 24 h. inhibition, % at 12.5 µM. 330,000 tested, 0.83% active;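 active means mean inhibition across replicates of 60% or more, whatever share of single replicates reaches that level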
HIF-2a block: inhibitors of HIF-2a | inhibition, % at 18.8 µM | AID 624352 | 786-0 RCC cells HIF-2a reporter, luciferase luminescence, overnight | 360,000 tested, 0.72% active;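 active means inhibition of the luminescence signal of 40% or more relative to plate controls, in a single-dose primary screen at 18.75 µM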
* hit, by the source's call; . = no result given.

SMILES	CHOP inhibitor	Peg3 promoter	CF NFkB block	KKLEB tox	TRPM1 prom inh	HIF-2a block
CC1(C(=O)Nc2cccc(C#N)c2)CCN1C(=O)C/C=C/c1ccccc1 (configuration not stated)	.	14	-11	9	.	-11
O=S(=O)(NC1c2cccc3cccc(c23)C1N1CCNCC1)c1ccc(Cl)cc1 (configuration not stated)	0	77*	24	-19	20	11
CC(C)C[C@H](NC(=O)c1nc[nH]c1C(=O)NCC(=O)OC(C)(C)C)C(=O)OC(C)(C)C	84*	5	-14	8	-2	0
O=C(Nc1nc(-c2ccccc2)cs1)c1ccccc1NS(=O)(=O)c1ccc(F)cc1	62	40	48	-37	69*	-9
O=C(Nc1ccc(N2CCCC2)cc1)C(Cl)c1ccccc1 (configuration not stated)	78*	-77	-9	1	-2	-109
COc1ccc(C2c3sc(=O)[nH]c3SC3C4CCC(C4)C23)cc1 (configuration not stated)	88*	8	13	-7	15	11
O=C(O)COc1ccccc1/C=C1\C(=O)Nc2ccc(Br)cc21	.	1	17	-9	19	19
Cc1ccc(C(=O)NCCSCc2ccc(Cl)cc2Cl)cc1[N+](=O)[O-]	21	6	-17	5	4	12
Cc1cc(OC(=O)c2ccccc2C(F)(F)F)c([N+](=O)[O-])c(=O)[nH]1	.	9	-26	-8	.	14
CCCC(=O)Nc1ccc2oc(-c3ccc(OC)c(Br)c3)nc2c1	96*	-99	-20	9	-79	-217
CC(C)OCCCNC1=C(Cl)C(=O)c2ccccc2C1=O	-34	-230	7	-24	.	64*
Cc1cc(-c2ccccc2)nc2cc(C(=O)N(Cc3ccccc3)Cc3ccccc3)nn12	5	58*	32	-15	-2	15
CC(C)(C)C1CCC(=NNS(=O)(=O)c2ccc(Br)cc2)CC1 (configuration not stated)	92*	22	9	1	-1	2
Oc1oc(-c2cccc3ccccc23)nc1C=NCc1ccccc1	0	.	.	.	.	.
Cc1cccc(NC(=O)c2nc[nH]c2C(=O)N[C@@H](Cc2ccccc2)C(=O)OC(C)(C)C)c1	74*	2	13	-21	-15	12
CC(C)N1CCc2c(sc(NC(=O)c3ccc4ccccc4c3)c2C(N)=O)C1	.	13	-57	-19	-51	-114
CCN(CC)S(=O)(=O)c1ccc(C)c(NC(=O)COC(=O)C=C(C)C)c1	-1	23	-7	2	-1	12
Cc1nn(-c2ccc(F)cc2)c(Cl)c1/C=N/NC(=O)c1ccc(O)cc1	3	-12	14	-6	7	-25
Cc1c(OC(C)C(=O)N2C[C@H]3C[C@@H](C2)c2cccc(=O)n2C3)ccc2c3c(c(=O)oc12)CCC3 (some centres not stated)	.	-12	-1	1	1	-18
CC1CCc2c(sc3ncn(CCO)c(=O)c23)C1 (configuration not stated)	-10	-173	9	1	-74	-167
CC(C)OC(=O)CSc1ncnc2c1cnn2Cc1ccccc1	75*	4	4	-11	2	9
CCCCC1C(=O)CC[C@H]2[C@@H]1CC(=O)[C@@H]2C/C=C\CCCC(=O)O (some centres not stated)	-19	-10	20	-100*	-13	4
CCc1nnc(NC(=O)c2sc3nc4c(cc3c2N)CCCCC4)s1	-32	-284	-11	-2	-56	-247
CCN(C(=O)Cc1c(C(=O)O)n(CC)c2ccccc12)c1cccc(C(F)(F)F)c1	.	17	4	19	0	9
Nc1nc(N)c2cc([N+](=O)[O-])ccc2n1	.	3	-14	7	14	9
Cc1c(CCOC(=O)CC23CC4CC(CC(C4)C2)C3)sc[n+]1CC(=O)c1ccccc1	11	62*	17	-19	-1	2
